TDP1 cell noCPT = qHTS for Inhibitors of human tyrosyl-DNA phosphodiesterase 1 (TDP1): qHTS in cells in absence of CPT; DT40 Tdp1-/- hTDP1 cells, no CPT, ATP luminescence, 48 h; Potency, µM (doses to about 46.2 µM), hits mostly inhibitors; 420,000 tested, 15% active; AID 686978, 2013; also: nearly all actives have a fitted effect of over 55% in size
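Stably hTDP1-transfected Tdp1-null chicken DT40 cells were treated with library compounds minus camptothecin and grown for at least 48 hr at 37 °C, after which cellular ATP was quantified by luminescence.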
IL1B secr inh = inhibitors of inflammasome signaling (IL-1 beta secretion); AID 743279; THP-1 LPS/ATP IL-1B secretion, AlphaLISA, 16 h; stronger effect = lower value; 360,000 tested, 4.7% active; activity change, % at 57.5 µM; in the data active = activity change below about -50%; inconclusive = mostly about -30% to -49%
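Secreted IL-1B measured by AlphaLISA bead assay after 16 h compound exposure of THP-1 cells; compounds (final up to 57.5 uM) added 1 h before LPS (250 ng/mL) and ATP (1.25 mM) stimulation; lower signal means less secretion.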
DT40 TDP1 CPT = growth inhibition of DT40 Tdp1-/-;hTDP1 cells with camptothecin (screen for TDP1 inhibitors). chicken DT40 Tdp1-/-;hTDP1 cells + 20 nM CPT, ATP luminescence, 48 h. Potency, µM (highest dose often 46.2 µM), hits mostly inhibitors. 420,000 tested, 12% active. AID 686979; also: nearly all actives have a fitted effect of over 55% in size
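Cell growth measured by CellTiter-Glo luminescence after a minimum 48 h, 37 C compound exposure with 20 nM CPT in Tdp1-knockout DT40 cells stably expressing hTDP1, seeded 400/well; qHTS titration format.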
TDP1 block = TDP1 (human) enzyme inhibition; 350,000 tested, 0.28% active; Q9NUW8; recombinant TDP1, AlphaScreen DNA substrate cleavage; Potency, µM (titrated, usually from 130 µM), actives largely listed as inhibitors; also: nearly all actives have a fitted effect of over 40% in size
Target sequence (Q9NUW8 whole entry, looked up): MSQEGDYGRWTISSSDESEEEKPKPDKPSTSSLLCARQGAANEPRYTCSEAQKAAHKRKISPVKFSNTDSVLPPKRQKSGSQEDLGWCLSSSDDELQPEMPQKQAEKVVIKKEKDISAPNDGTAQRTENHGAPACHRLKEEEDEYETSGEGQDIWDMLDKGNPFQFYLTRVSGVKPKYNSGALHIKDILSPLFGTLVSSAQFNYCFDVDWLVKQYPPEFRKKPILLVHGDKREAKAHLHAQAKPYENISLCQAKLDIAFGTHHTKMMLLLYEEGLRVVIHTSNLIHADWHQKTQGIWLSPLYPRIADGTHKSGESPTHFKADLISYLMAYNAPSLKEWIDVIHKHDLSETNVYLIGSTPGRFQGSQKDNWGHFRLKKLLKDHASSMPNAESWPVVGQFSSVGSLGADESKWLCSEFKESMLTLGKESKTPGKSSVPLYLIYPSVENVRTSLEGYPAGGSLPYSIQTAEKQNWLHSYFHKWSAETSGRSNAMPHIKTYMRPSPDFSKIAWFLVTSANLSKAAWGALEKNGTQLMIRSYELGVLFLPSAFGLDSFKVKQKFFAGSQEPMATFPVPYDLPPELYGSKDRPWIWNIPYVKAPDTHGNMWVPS
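AlphaScreen read-out: signal falls as enzyme removes the 3' tyrosine-FITC from a 5'-biotinylated DNA oligo (15 nM, 5 min, RT). Enzyme was E. coli-made recombinant Tdp1 at 1 nM, exposed to compound for 15 min beforehand; beads 10 ug/ml, 10 min.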
Giardia killer = kills Giardia lamblia; 340,000 tested, 0.15% active; Giardia lamblia trophozoite viability; activity change, % at 7.66 µM, hits read low; in the data active = activity change below about -80%; inconclusive = between about -30% and that limit;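 also: parasites exposed to compound for two days anaerobically before the ATP read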
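Viability, read as ATP luminescence: trophozoites at 100 cells/well, compound added, 48 hrs anaerobic at 37 deg C, then 15-30 min room-temperature development before reading.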
ELG1 DNA repair = blocks ELG1-dependent DNA repair in HEK293T cells | 330,000 tested, 2.3% active | HEK293T ELG1-luciferase reporter, luminescence, 16 h; DNA damage induced by 5-fluorouridine | Potency, µM (series often up to 46.1 µM), actives largely listed as inhibitors; also: nearly all actives have a fitted effect of over 55% in size
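HEK293T cells expressing luciferase-tagged ELG1 (2,000/well) received 5-Fluorouridine plus compound or DMSO for 16 hr at 37 °C. Luciferase was read by ONE-Glo luminescence after 30 min at room temperature.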
Numbers stand for hits; 0 = inactive; ? = inconclusive; - = not tested or not shown; [ ] = remark or other dose. An excerpt weighted towards active compounds, which were near 19% of everything screened. Unless noted, calls follow the shape of the dose curve; as a rule, active = well fitted curve in the direction sought with a large enough effect; inconclusive = small, poorly fitted or top-dose-only effect, or another doubt; inactive = no such curve, though single readings can be large; an effect the other way counts as inactive or inconclusive.

SMILES | TDP1 cell noCPT | IL1B secr inh | DT40 TDP1 CPT | TDP1 block | Giardia killer | ELG1 DNA repair
O=C1CCC[C@@H]2[C@@H](Cc3ccccc3)[C@@H](Nc3ccccc3)C[C@@H]3CCN1[C@@H]32 | 11µM | - | ? | - | - | -
CC(C)(C)OC(=O)N1CCC(c2c(C(=O)N3CCCCC3)cnn2-c2cccc(F)c2)CC1 | 0 | - | 0 | 0 | - | -
Cc1ccc(C)c(CSc2cn(CCNC(=O)c3cccs3)c3ccccc23)c1 | 23µM | - | ? | 0 | - | -
CCOC(=O)Cc1c(C)nc2cc(-c3ccc(Cl)cc3)[nH]n2c1=O | 0 | 0 | 0 | 0 | 0 | ?
CCOC(=O)C1CCCN(C(=O)c2ccc3oc(CCc4ccccc4)nc3c2)C1 (stereo not drawn) | ? | 0 | 0 | 0 | 0 | ?
O=S(=O)(CCS(=O)(=O)c1ccccc1)c1ccccc1 | 0 | ? | 0 | - | 0 | -
COc1ccccc1C(=O)NCC(=O)Nc1ccccc1 | 0 | 0 | ? | 0 | 0 | 0
O=c1[nH]c(C(F)(F)C(F)(F)C(F)(F)F)no1 | 0 | 0 | 0 | - | 0 | -
COc1ccc(COC[B-](F)(F)F)cc1 | 0 | -53 | 0 | - | - | -
Cc1ccc(NC(=O)C2CCCN(S(=O)(=O)c3ccc4[nH]c(=O)ccc4c3)C2)cc1Cl (stereo not drawn) | ? | - | 0 | 0 | - | -
O=C(Nc1ccc(Cl)cn1)c1ccc(Br)c(S(=O)(=O)N2CCCCC2)c1 | ? | 0 | 23µM | 0 | 0 | 0
COc1cc(C2c3cc4c(cc3C3OC(=O)C2C3CO)OCO4)cc(OC)c1OC (stereo not drawn) | 0.0164µM | 0 | 0.0103µM | - | - | -
CC(=O)Nc1ccc(NC(=O)c2ccc(-c3c(C)noc3C)c3ccoc23)cc1 | ? | 0 | 21µM | - | - | -
CN(Cc1ccccc1N1CCCC1)C(=O)c1cc2cc(Cl)ccc2o1 | 0 | 0 | 12µM | 0 | ? | 0
Oc1ccc(-c2csc(Nc3cccc4ccccc34)n2)cc1O | 8.2µM | 0 | 0.92µM | 0 | 0 | 0
CCOCCN1CCN(C2c3ccccc3CSc3ccccc32)CC1 (stereo not drawn) | ? | -73.6 | ? | - | 0 | -
CCCCCCC(=O)Cc1cc(OC)c(OC)cc1/C=C(/C(C)=O)C(=O)OC | - | - | - | 0[21 µM] | - | -
COC(=O)CCCCCN1C(=O)NC(c2ccccc2)C(C(=O)OCc2ccccc2)=C1C (stereo not drawn) | 16.4µM | 0 | 20.6µM | 0 | 0 | 0
CC1=NN(C(=O)c2ccoc2C)C(O)(C(F)(F)F)C1 (stereo not drawn) | 2.31µM | 0 | 2.91µM | 0 | 0 | ?
Cc1ccc(CNC(=O)CSc2nc(N3CCCCC3)nc(N3CCCCC3)n2)cc1 | 23µM | 0 | 21µM | 0 | 0 | 0
CN(C)c1ccc(CNC(=O)C2CCN(c3nc4ccccc4[nH]3)CC2)cc1 | ? | - | ? | 0 | - | -
O=C(CSc1ncnc2ccccc12)Nc1cccc(S(=O)(=O)N2CCOCC2)c1 | 16µM | ? | 0 | 0 | 0 | 0
Cc1nc(C(=O)Nc2ccc(Cl)cc2)sc1C1(C)CC(c2cccc([N+](=O)[O-])c2)=NO1 (stereo not drawn) | ? | 0 | ? | - | 0 | -
CC(C)c1nc2oc3c(NCc4cccnc4)ncnc3c2c2c1CCC2 | ? | ? | 0 | 0 | 0 | 8.2µM
Cc1ccc(CNC(=O)C2CCN(S(=O)(=O)c3ccc4c(c3)oc(=O)n4C)CC2)cc1 | 0 | - | 0 | 0 | - | -
CC(=O)N/N=C/c1c(C)[nH]n(-c2ccccc2)c1=O | ? | 0 | 0 | 0 | 0 | 0
Cc1cccc(Nc2nnc(-c3ccc(C(=O)N4C[C@H]5C[C@H](C4)c4cccc(=O)n4C5)cc3)c3ccccc23)c1 | ? | 0 | ? | 0 | 0 | ?
Cc1ccc(NC(=O)CS(=O)(=O)c2nc(-c3ccc(C)cc3)cn2-c2ccc(C)cc2)cc1 | 15µM | - | 21µM | 0 | - | -
